Source: PubChem (Broad Institute)
aSyn UTR act = Activators via SNCA 5'UTR binding, MLPCN. alpha-synuclein 5'UTR reporter, activators screen. activity score, % (tested at 7.5 µM), hits read low. hit rate 7.1% among 300,000. AID 1814; in the data active means activity score below about -60%
Active calls of the source: *. Only a sample is shown.

SMILES | aSyn UTR act
COc1ccc(N(Cc2cc3ccccc3[nH]c2=O)S(=O)(=O)c2ccc(OC)cc2)cc1 | -64*
O=c1[nH]cnc2sc(-c3ccccc3)cc12 | -86*
COc1ccc(NC(=O)c2cc(-c3ccccc3)on2)cc1 | -77*
Cc1ccc2c(C)c(C(=O)N3CCN(Cc4ccc5c(c4)OCO5)CC3)oc2c1C | -63*
COc1ccc(-n2ncc3c(NCCN4CCOCC4)ncnc32)cc1 | -69*
Cc1cccn2c(=O)c3cc(C(=O)N4COCC4(C)C)sc3nc12 | -97*
Cc1ccc(N/N=C/c2ccc(N3CCOCC3)cc2)cc1C | -96*
O=C1CNC(=S)N1c1nc(-c2ccccc2)cs1 | -141*
Cc1ccccc1NC(=O)c1cc2ccccn2n1 | -109*
C=CCNC(=S)Nc1ccc(N(C)C)cc1 | -70*
Cc1cc(C)c2nc(N3CCCC(C(=O)NCCCN4CCOCC4)C3)sc2c1 (stereo not given) | -77*
CS(=O)(=O)c1ccc2nc(NC(=O)C3COc4ccccc4O3)sc2c1 (stereo not given) | -98*
COc1cc(CNc2ccc3[nH]c(=O)[nH]c3c2)ccc1OCc1ccc(F)cc1 | -91*
COc1ccc(C(=O)C[n+]2cn(C(F)F)c3ccccc32)c(F)c1 | -117*
O=C(c1ccncc1)N1N=C(c2ccc(Cl)cc2)CC1c1ccccc1O (stereo not given) | -128*
Cc1ccc(NC(=O)c2ccco2)c([N+](=O)[O-])c1 | -197*
CC(C)OC(=O)c1ccc(N2CCN(c3ccccc3F)CC2)nc1 | -68*
COc1ccc(C(=O)CNc2cccc(F)c2)cc1 | -101*
CCCCOc1ccc(-c2ncc(Cl)cn2)cc1 | -89*
Cc1cccc(NC(=S)N2N=CCC2c2ccccc2)c1 (stereo not given) | -125*
C=CCn1c(SCC(=O)c2[nH]c(C)c(C(=O)OCC)c2C)nc2scc(-c3ccc(OC)c(OC)c3)c2c1=O | 60
Cc1cc(C(=O)COC(=O)c2ccc([N+](=O)[O-])o2)c(C)n1CC1CCCO1 (stereo not given) | -128*
CCC(=O)Nc1ccc(-c2cc3ccccc3oc2=O)cc1 | 54
CCNC(=O)NC(=O)C(C)Oc1ccc(Br)cc1Br (stereo not given) | -78*
CCN(CC)S(=O)(=O)c1cccc(NC(=O)c2cc3ccccc3o2)c1 | -126*
SMILES | aSyn UTR act
C/C(=C\C(=O)c1ccccc1)Nc1ccc(O)cc1 | -102*
Nc1cc(N)nc(SCc2ccccc2)n1 | -110*
S=C(Nc1ccc(Cl)cc1)c1nc2ccccc2[nH]1 | -79*
COc1cccc(C(=O)O/N=C(\N)c2ccccn2)c1OC | -74*
Cn1c(=O)c2c(nc(NCC3CCCC(CN)C3)n2Cc2ccc(Cl)cc2Cl)n(C)c1=O (stereo not given) | -84*
COC(=O)c1ccc(NC(=O)Nc2ccc(F)cc2F)cc1 | -111*
CC(=Nc1ccccc1)C1=C(O)CSC1=O | -95*
O=C(Nc1ccc2c(c1)OCO2)N1CCN(c2ccccc2)CC1 | -195*
Cc1ccc(-c2nc(-c3ccncc3)no2)cc1Cl | -99*
Cc1ccc(-c2nn(-c3ccccc3)cc2NC(=O)CCl)cc1 | -71*
CC(=O)c1cccc(NC(=O)NCc2ccccn2)c1 | -167*
Cc1ccc(C)c(Cn2nnc(C(=O)Nc3ccc4c(c3)OCCO4)c2N)c1 | -106*
COc1ccc(/C=C/C2=Nc3ccccc3NC(C)(C)C2)cc1OC | -78*
COc1ccc(CCNC(=O)c2cc3c(=O)n4cccc(C)c4nc3n(CCCN3CCOCC3)c2=N)cc1 | -67*
O=C(CN1CCN(Cc2ccccc2Cl)CC1)N/N=C/C=C/c1ccco1 | -77*
CC(C)[C@H](NC(=O)c1cccc(S(=O)(=O)N2CCOCC2)c1)C(=O)Nc1nc2ccccc2s1 | -72*
CCOC(=O)c1nn(-c2ccc(C)c(C)c2)c(=O)c2c(N)scc12 | 46
Nc1nc(SCc2ccccc2)[nH]c(=O)c1-c1ccccc1 | -99*
COc1ccc(-c2cc3c(=O)n(CC(=O)NCCCN4CCC(Cc5ccccc5)CC4)ncn3n2)cc1 | 96
Cc1ccccc1S(=O)(=O)Cc1ccc(C(=O)N2CCN(c3cccc(C)c3C)CC2)o1 | 101
COc1cc(/C=C/c2nc3ccccc3c(=O)[nH]2)ccc1OC(F)F | -195*
COc1ccc(-c2cnnc(N/N=C/c3ccc(O)c(O)c3)n2)cc1 | -90*
Fc1cccc2sc(N3CCOCC3)nc12 | -80*
CC1CCN(c2nc(/C=C/c3ccccc3)nc3ccccc23)CC1 | -87*
Cc1ccc(/C=C2/NC(=O)N(c3ccccc3)C2=O)o1 | -105*
SMILES | aSyn UTR act
O=C(Nc1ccc(Br)cc1)c1ccc2ncsc2c1 | -128*
O=S(=O)(NCc1cn2ccccc2n1)c1cccs1 | -64*
Cc1nc2cc(-c3ccccc3)[nH]n2c(=O)c1C | -114*
O=C(Oc1ccc(F)cc1C(=O)/C=C/c1cccs1)c1cccc([N+](=O)[O-])c1 | -87*
CCC(C)Nc1nc(N)c([N+](=O)[O-])c(Nc2cc(OC)ccc2OC)n1 (stereo not given) | 97
Cc1ccc(OCC(=O)N/N=C/C=C/c2ccco2)c(Br)c1 | -64*
O=C(c1cccc(COc2ccc(Cl)cc2Cl)c1)N1CCN(c2ccccn2)CC1 | -164*
CCCSc1nsc(NC(=O)CC)n1 | -135*
COc1ccc2c(c1)CCc1c-2nc2ccccc2c1N1CCOCC1 | -87*
